In the library only some 3.3% were active in any assay of this set; here they are far more common.
HNF4A DNA FP: change in binding of human HNF4 alpha to DNA; HNF4a-FITC DNA binding, fluorescence polarization, 1 h; 360,000 tested, 0.3% active; activity change, % at 10 µM; P41235; in the data active = activity change above about 30%, passing the limit was not always enough
Rpn11 inh: blocks the human proteasome subunit Rpn11; O00487; human 26S proteasome, Ub4-pepOG fluorescence polarization; 20S core pre-blocked with epoxomicin; inhibition, % at 20 µM; 360,000 tested, 0.59% active; AID 588493;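 active = inhibition at 20 µM, scaled to each plate's controls, above about 33%, limit read from the data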
Target sequence (O00487 whole entry, looked up): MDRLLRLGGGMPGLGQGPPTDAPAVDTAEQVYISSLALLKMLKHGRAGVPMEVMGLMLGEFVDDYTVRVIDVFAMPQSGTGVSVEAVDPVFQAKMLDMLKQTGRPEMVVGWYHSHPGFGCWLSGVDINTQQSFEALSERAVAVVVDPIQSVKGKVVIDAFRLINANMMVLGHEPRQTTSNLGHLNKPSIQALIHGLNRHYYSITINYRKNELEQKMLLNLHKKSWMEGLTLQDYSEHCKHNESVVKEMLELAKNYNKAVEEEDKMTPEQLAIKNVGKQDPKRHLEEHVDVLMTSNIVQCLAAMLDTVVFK
CTSL1 counter: counter-screen for PFM18AAP inhibitors: inhibitors of F. hepatica cathepsin L1 | AID 1906 | 300,000 tested, 0.49% active | recombinant F. hepatica cathepsin L1, Z-Leu-Arg-MCA fluorescence | inhibition, % at 5.96 µM;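 active = inhibition above the mean of all tested compounds plus 3 SD, set per screening campaign, cut at about 17% in these data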
PHOSPHO1 inh: blocks human PHOSPHO1 phosphatase activity. 290,000 tested, 1.1% active. AID 1565. inhibition, % at 13.3 µM. recombinant PHOSPHO1, absorbance phosphatase assay. Q8TCT1; in the data active = inhibition above about 60%
Target sequence (Q8TCT1 whole entry, looked up): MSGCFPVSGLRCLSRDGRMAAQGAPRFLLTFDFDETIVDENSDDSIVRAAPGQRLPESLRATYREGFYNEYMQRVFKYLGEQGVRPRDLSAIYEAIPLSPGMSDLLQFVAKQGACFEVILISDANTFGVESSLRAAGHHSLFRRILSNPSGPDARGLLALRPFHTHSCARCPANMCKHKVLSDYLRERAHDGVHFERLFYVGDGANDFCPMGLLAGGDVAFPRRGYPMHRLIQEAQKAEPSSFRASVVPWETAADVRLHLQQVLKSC
NRP1-CendR mod: alters CendR peptide binding to human NRP-1; O14786; FAM-RPARPAR peptide binding to NRP-1, fluorescence polarization; inhibition, % at 25 µM; 360,000 tested, 0.85% active; AID 602438;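 active = inhibition or corrected inhibition above about 18%, plus a signal ratio from 0.5 to 1.5, limit read from the data, passing the limit was not always enough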
TPT1 inh: inhibitors of Candida albicans tRNA 2'-phosphotransferase TPT1 | recombinant caTPT1, FP RNA substrate dephosphorylation | inhibition, % at 5 µM | 300,000 tested, 0.81% active | AID 1962;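 active = inhibition above the mean of all tested compounds plus 3 SD, set per screening campaign, cut at about 24% in these data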
Of the large screens only hits and unclear results are named; the others gave an inactive call.

O=C(CCC(=O)c1cccs1)NNC(=O)c1cccc(Cl)c1	none (no result: PHOSPHO1 inh)
Cc1nn(-c2ccccc2)c(N2CCCC2)c1/C=C1\N=C(c2ccccc2)OC1=O	CTSL1 counter 56, NRP1-CendR mod 76
Cc1cccc(Nc2nnc(SCC(=O)NCC3CCCO3)s2)c1C (centres undefined)	none (no result: CTSL1 counter, PHOSPHO1 inh, TPT1 inh)
CCCCOC1(c2ccccc2)NC(=S)NN=C1c1ccccc1 (centres undefined)	PHOSPHO1 inh 71.3 (no result: HNF4A DNA FP, Rpn11 inh, NRP1-CendR mod)
Cc1c(CC(=O)O)c(=O)oc2c(C)c3occ(-c4ccccc4)c3cc12	NRP1-CendR mod 45.2 (no result: PHOSPHO1 inh)
COCCNC(=O)Cn1ccc2cc(S(=O)(=O)N3CCCCCC3)ccc21	none
Cc1nc(C)c(C(=O)N/N=C/c2c[nH]c3ccccc23)s1	none
CC1(CC(=O)N/N=C/c2cc3c(cc2Br)OCO3)OCCO1	CTSL1 counter 17.0
NC(=S)N/N=C/c1c[nH]c2ccccc12	CTSL1 counter 102
O=C(O)C(F)=C(c1ccccc1)c1ccccc1	none (no result: PHOSPHO1 inh)
CC1(C)CC2CC(C)(CN2C(=O)COC(=O)CNC(=O)c2ccc(Cl)c(Cl)c2)C1 (centres undefined)	CTSL1 counter 27
CC(Oc1ccc(C(C)(C)C)cc1)C(=O)NC1CC(C)(C)NC(C)(C)C1 (centres undefined)	none
C=CCN(C(=O)CSC1=NC(=O)CN1C(C)=O)c1nc(C)c(-c2ccccc2)s1	CTSL1 counter 18.9
CCOC(=O)[C@H]1[C@H]2COc3ccc(OC)cc3[C@@H]2N2C(=O)CN(Cc3ccco3)C(=O)[C@@]12C	NRP1-CendR mod 22.0 (no result: CTSL1 counter, PHOSPHO1 inh, TPT1 inh)
COC(=O)CN1C(=O)C(O)(CC(=O)c2ccc(C)o2)c2ccccc21 (centres undefined)	NRP1-CendR mod 32
COc1ccc(C2=CC(=O)C[C@H](c3ccc(OC)c(OC)c3)C2)cc1	NRP1-CendR mod 21 (no result: CTSL1 counter, PHOSPHO1 inh, TPT1 inh)
CN1CCc2nc3sc(C(=O)C45CC6CC(CC(C6)C4)C5)c(N)c3cc2C1	PHOSPHO1 inh 80.8
Cc1ccn2cc(CCNS(=O)(=O)c3ccc4ccccc4c3)nc2c1	CTSL1 counter 30
Cc1ccc(N(C)C(=O)C2CCCN2S(=O)(=O)c2cccc3nsnc23)cc1 (centres undefined)	none
CCOC(=O)C1(C)/C(=N/Nc2ccccc2Cl)C(=O)C(=O)N1c1ccccc1 (centres undefined)	PHOSPHO1 inh 92
CCOC(=O)c1ccc2c(c1)C1C=CCC1C(C(=O)OCC)N2 (centres undefined)	none
CCOc1ccc(NC(N)=O)cc1	none
CCN(CC)C(=O)Cn1cc(S(=O)(=O)CC(=O)NCc2ccc(C)cc2)c2ccccc21	NRP1-CendR mod 22
c1csc(-c2nnsc2-c2nc3ccccc3[nH]2)c1	PHOSPHO1 inh 96
COc1ccc(C(C(=O)NC2CCCC2)n2c(C3CCN(C(C)=O)CC3)nc3ccccc32)cc1 (centres undefined)	none (no result: Rpn11 inh, CTSL1 counter, PHOSPHO1 inh, TPT1 inh)
CC(C)=CCSc1nnc([C@@H](NC(=O)OC(C)(C)C)C(C)C)o1	CTSL1 counter 36.5
Cc1sc2nc(COC(=O)c3cccc(OC(F)F)c3)[nH]c(=O)c2c1C	none
COc1ccc([N+](=O)[O-])cc1NC(=O)c1cccs1	none
O=C(NNS(=O)(=O)c1ccccc1)C1CCCCC1	none
O=C(COc1ccc(S(=O)(=O)NC2CCCCC2)cc1Cl)NCC1CCCO1 (centres undefined)	none
COc1ccc(OCC(=O)OCC(=O)NC2CCCC2)cc1	none (no result: CTSL1 counter, PHOSPHO1 inh, TPT1 inh)
CC1CCN(C(=O)COc2cccc3c2CCN(C)C3=O)CC1	none
Oc1oc(-c2ccco2)nc1C=Nc1cccc(Cl)c1	CTSL1 counter 36.5
Cn1cnnc1SCC(=O)N1N=C2/C(=C/c3ccco3)CCCC2C1c1ccco1 (centres undefined)	PHOSPHO1 inh 80
CCOC(=O)N1CCN(CC(O)COc2ccc(-c3ccccc3)cc2)CC1 (centres undefined)	none
CN1CCN(CC(=O)c2ccccc2F)CC1	NRP1-CendR mod 17.3
CCc1nnc(NC(=O)CSc2nnc(CSc3nc(C)cc(C)n3)o2)s1	PHOSPHO1 inh 94
Cc1cc(NC(=O)CCC(=O)N(Cc2ccco2)C2(C(=O)NC3CCCC3)CCCCC2)no1	NRP1-CendR mod 19
COc1ccc(-c2n[nH]c(=S)n2-c2ccc(C)cc2C)cc1	HNF4A DNA FP 36
CCN(CC)c1ccc(C(=O)NNC(=O)CCNC(=O)c2ccccc2)cc1	none (no result: CTSL1 counter, PHOSPHO1 inh, TPT1 inh)
CCOC(=O)c1sc2nc3c(SCC(=O)O)cc(C(=O)c4cc(F)ccc4O)cn3c(=O)c2c1C	Rpn11 inh 58
Cc1cc(Br)cn2c(Cc3ccsc3)c(C(C)(C)C)nc12	NRP1-CendR mod 48.6 (no result: CTSL1 counter, PHOSPHO1 inh, TPT1 inh)
CC(=O)Nc1sc(C)c(C)c1C(=O)OCC(=O)N(CC(C)C)C1CCS(=O)(=O)C1 (centres undefined)	NRP1-CendR mod 28
Cc1cc(=O)n2nc(N3CCCC(C(=O)Nc4cccc(C)c4C)C3)sc2n1 (centres undefined)	none (no result: CTSL1 counter, PHOSPHO1 inh, TPT1 inh)
CCOC(=O)Cn1c(C)c(Br)c(=O)c2cccc(C)c21	none
Cc1nn(C)cc1-c1cc(C(=O)O)c2ccccc2n1	none
Cc1[nH]c2ccccc2c1/C=N/NC(=O)c1cccc([N+](=O)[O-])c1	none
Cc1ccccc1-c1nc(SCc2ccccn2)c2c(=O)n(C)c(=O)n(C)c2n1	none
Cc1ccc(CNC(=O)c2cc3c(=O)n4ccccc4nc3n(Cc3ccco3)c2=N)cc1	none
COc1ccc(C2=NN3C(C2)c2ccccc2OC3c2cccs2)cc1 (centres undefined)	Rpn11 inh 40.3
O=C(NC(=S)Nc1ccccc1)c1ccc(Br)o1	none
COc1ccc(S(=O)(=O)N2CCN(C(=O)c3cccc(S(=O)(=O)N4CCCC4)c3)CC2)cc1	none (no result: CTSL1 counter, PHOSPHO1 inh, TPT1 inh)
O/C(=C\c1nc2ccccc2[nH]1)c1cccs1	none
Cc1ncc(CN2CCC(CO)(CCOc3ccccc3)CC2)s1	none
COc1ccc(OC)c(/C=C2\S/C(=N/NC(=O)c3ccc4ccccc4c3)NC2=O)c1	none (not shown: Rpn11 inh)
COc1ccc(N2CCN(C(=O)CCS(=O)(=O)c3ccc(C)cc3)CC2)cc1	none (no result: PHOSPHO1 inh)
CN(C)c1ccc(C(=S)N2CCOCC2)cc1Br	PHOSPHO1 inh 100.9
Cc1ccc2oc(C(=O)N3CCC(O)(c4cccc(C(F)(F)F)c4)CC3)c(C)c2c1	none
c1ccc(-c2nnc(-c3ccco3)o2)cc1	none
O=C(NNC(=S)NCc1ccco1)c1ccc(Cl)s1	PHOSPHO1 inh 102.6
C=C1[C@@H](O)[C@H](CC(C)C)N(Cc2ccccc2Br)S1(=O)=O	none (no result: CTSL1 counter, PHOSPHO1 inh, TPT1 inh)
CC1C/C(=C\c2ccccc2[N+](=O)[O-])c2nc3ccccc3c(C(=O)O)c2C1 (centres undefined)	none
Nc1nc(NC(=O)CCC(=O)O)nn1-c1ccccc1	none
Cc1ccc(C(=O)NNC(=S)NC(=O)COc2ccccc2)cc1	PHOSPHO1 inh 97
